Tb PYK inh: T. brucei pyruvate kinase inhibition | Q57TT1 | TbPYK enzyme, Kinase-Glo Plus ATP luminescence, 45 min | Potency, µM (series often up to 76.8 µM), without a hit: top-dose activity, negative = inhibition, usual class: inhibitors | actives 0.12% (n = 410,000); also: potency is read from the fitted curve at half-maximal effect; % is scaled to controls: 0 for no effect and ±100 for the full control effect; nearly all actives have a fitted effect of over 50% in size
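TbPYK + substrate in 50 mM TEA pH 7.2, 100 mM KCl, 10 mM MgCl2, 0.05% BSA, 0.01% Tween-20; cpd pinned; ADP 130 uM final; 45 min RT; Kinase-Glo Plus 10 min; luminescence endpoint.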
NS1 function inh: blocks influenza NS1 protein function. Potency, µM (series often up to 46.1 µM), for the others: at the highest dose activity, positive = more growth. AID 2326. actives 0.4% (n = 270,000); calls by dose curve; also: potency is read from the fitted curve at half-maximal effect; actives are rising curves; nearly all actives have a fitted effect of over 50% in size
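S. cerevisiae expressing influenza A NS1, grown in glucose, washed, then diluted 1:100 into pH 6.0 -URA galactose medium with 23 nl compound. Growth recovery read as OD600; NS1-free strain serves as control.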
SARS PLpro yeast: blocks SARS-CoV papain-like protease in a yeast assay | actives 0.19% (n = 330,000) | S. cerevisiae expressing SARS-CoV PLpro, growth rescue | Potency, µM (top dose mostly 32.9 µM), for inactives: at the highest dose activity, positive = growth rescue, actives largely listed as activators | AID 485353; calls by dose curve; also: potency is read from the fitted curve at half-maximal effect; 0% is about no effect; nearly all actives have a fitted effect of over 55% in size
LmPK inh: inhibitors of Leishmania mexicana pyruvate kinase | Q27686 | purified LmPK, Kinase-Glo ATP luminescence, 1 h | Potency, µM (top dose mostly 57.5 µM), without a hit: top-dose activity change, negative = inhibition, usual class: inhibitors | actives 0.37% (n = 290,000); also: potency is read from the fitted curve at half-maximal effect; % is scaled to controls: 0 for no effect and ±100 for the full control effect
Target sequence (Q27686 whole entry, looked up): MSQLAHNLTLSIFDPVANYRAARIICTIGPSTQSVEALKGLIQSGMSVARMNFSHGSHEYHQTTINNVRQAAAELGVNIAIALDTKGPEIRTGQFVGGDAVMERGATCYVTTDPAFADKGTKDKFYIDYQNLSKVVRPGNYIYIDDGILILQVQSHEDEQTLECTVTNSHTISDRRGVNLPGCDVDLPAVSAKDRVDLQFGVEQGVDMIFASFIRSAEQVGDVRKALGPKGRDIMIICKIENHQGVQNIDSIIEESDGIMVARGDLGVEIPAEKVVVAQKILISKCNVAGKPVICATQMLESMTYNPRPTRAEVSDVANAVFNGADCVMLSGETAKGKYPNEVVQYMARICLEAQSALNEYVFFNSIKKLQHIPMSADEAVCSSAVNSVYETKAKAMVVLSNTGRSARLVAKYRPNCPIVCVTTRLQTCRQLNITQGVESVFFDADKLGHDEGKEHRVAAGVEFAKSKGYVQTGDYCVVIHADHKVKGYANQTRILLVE
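ATP generated from ADP (0.1 mM) and PEP (0.5 mM) by 0.1 nM LmPK over 1 h at room temperature (pH 7.2 imidazole buffer) was detected by coupled luciferase luminescence. Values were normalized to uninhibited and no-enzyme wells.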
Cycloheximide cs: counter-screen for Shiga toxin inhibitors: cycloheximide protein synthesis inhibition | actives 12% (n = 300,000) | AID 2314 | max response, % | cell reporter, cycloheximide protein synthesis inhibition counterscreen; in the data active = max response mostly above about 13%, no sharp cut-off; inactive = mostly below about 14%; also: read at 38.3 µM for the half of the compounds with a filed dose; 0% is about no effect
Shiga toxin inh: inhibitors of Shiga toxin in Vero cells; Vero cells, Shiga toxin protein synthesis inhibition reporter; inhibition, % at 38.7 µM; actives 9.2% (n = 290,000); AID 2315; in the data active = inhibition mostly above about 28%, no sharp cut-off; inactive = mostly below about 43%; also: 0% is about no effect
The depositor's hits bear a star; ? = inconclusive; nt = no result shown; + = active, no number; [ ] = dose if it differs, or a comment. This is one part of a sample in which hits are shown more often than they occur. Unless noted, calls follow the shape of the dose curve; as a rule, active = well fitted curve in the direction sought with a large enough effect; inconclusive = small, poorly fitted or top-dose-only effect, or another doubt; inactive = no such curve, though single readings can be large; an effect the other way counts as inactive or inconclusive.

SMILES | Tb PYK inh | NS1 function inh | SARS PLpro yeast | LmPK inh | Cycloheximide cs | Shiga toxin inh
O=C(NCCCN1CCOCC1)c1c(-c2ccccc2)oc2c1C(OCCCCCO)CCC2 (configuration not stated) | 0.9% | nt | nt | nt | nt | nt
Cc1ccccc1-n1c(-c2ccc3ccccc3n2)n[nH]c1=S | ? | -2.1% | 0.4% | 17.8µM* | -2.3 | -3.9
COc1ccc(C)cc1Nc1nc(N)c2ccccc2n1 | -3.9% | -12.4% | 1.4% | -0.4% | 28.2* | 55.5*
CC1=NN(c2ccccc2)C(=O)C1C=Nc1ccccc1O (configuration not stated) | -5.0% | -33.7% | -3.0% | -1.0% | 14.3 | 27.4*
Cc1cc(SCC(=O)N/N=C/c2ccccc2C(=O)O)c(C)cc1Br | 6.7% | ? | -1.0% | -0.8% | -0.9 | -4.6
COc1ccc(N2Cc3ccccc3/C2=N\C(=O)Nc2ccccc2)cc1 | 2.0% | nt | 5.5% | 2.7% | 22.7* | 57.2
O=C1/C(=C/c2ccc(F)cc2)CCC1C1CCCC1 (configuration not stated) | -0.6% | -3.2% | -5.6% | -11.4% | 41.2* | 74.8*
CCCCN(C)S(=O)(=O)c1cc2c3c(c1)CCC(=O)N3CCC2 | -9.5% | -0.8% | 5.2% | -0.7% | -2.6 | -9.1
CC(Sc1nnnn1-c1cccc(F)c1)C(=O)NC1CCCC1 (configuration not stated) | 4.7% | nt | 2.7% | nt | nt | nt
O=C(Cc1ccc(-c2ccccc2)cc1)Nc1ccccn1 | 5.9% | -30.6% | -2.7% | -0.4% | 39.8* | 88.2*
C=CS(=O)(=O)O | -6.7% | nt | nt | nt | nt | nt
CN(C)C=C1C(=O)c2ccccc2C1=O | -11.3% | 5.3%[9.22 µM] | -9.3% | 3.2% | 27.4* | 64.8*
Cc1cc2c(=O)[nH]c(N)nc2[nH]1 | 0.1% | nt | nt | nt | nt | nt
CCCCOc1ccc(C(=O)Nc2ccc(OCC(=O)N3CCOCC3)cc2)cc1 | 0.5% | 9.0% | -2.0% | 2.3% | 25.7* | 51.2*
O=C1/C(=C/c2ccco2)CCC1C1CCCC1 (configuration not stated) | -3.2% | nt | -6.8% | -7.8% | 52.9* | 127.0*
Cc1ccc2cc(/C=N/NC(=O)[C@H](C)NC(=O)OC(C)(C)C)c(Cl)nc2c1 | 1.5% | 9.0% | 14.9% | 2.4% | 4.9 | 10.4
CCOC(=O)C1=C(C)N=c2s/c(=C\c3ccc(C(=O)O)cc3)c(=O)n2C1c1ccc(OC)cc1OC (configuration not stated) | 0.2% | nt | nt | nt | nt | nt
CCN1CCN(c2oc(-c3ccccc3C)nc2S(=O)(=O)c2ccccc2)CC1 | -8.6% | nt | 3.1% | nt | nt | nt
Cc1ccc(CNC(=O)c2ccc(N3CCCC3)c(NC(=O)Nc3ccc(C)cc3)c2)cc1 | -2.2% | nt | nt | nt | nt | nt
Cc1cccc(OCC(=O)NCCCNC(=O)c2ccc(C)nc2)c1 | -1.4% | -14.5% | 1.9% | 1.1% | -8.0 | 21.5
Cc1ccc(-n2ncc3c(NCCC4=CCCCC4)ncnc32)cc1C | 0.8% | nt | nt | nt | nt | nt
O=c1c(-c2ccc3c(c2)OCCO3)coc2c(CN3CCOCC3)c(O)ccc12 | -5.5% | -3.1% | 1.5% | 1.2% | 39.1* | 32.9*
CCOc1nc(NC(=O)NS(=O)(=O)Oc2ccccc2)nc(-c2ccccc2)n1 | -1.7% | nt | nt | nt | nt | nt
COc1ccc(-c2ccc(CNCc3ccccn3)o2)cc1Cl | nt | 9.3% | 2.7% | 3.9% | 13.4* | 9.2
Cc1nc2ccn(Cc3ccco3)c(=O)c2cc1C(=O)N1CCN(c2ccc(F)cc2)CC1 | -4.6% | nt | nt | nt | nt | nt
SMILES | Tb PYK inh | NS1 function inh | SARS PLpro yeast | LmPK inh | Cycloheximide cs | Shiga toxin inh
Cc1cccc2sc(NC(=O)CN(C)S(=O)(=O)c3ccc(Br)s3)nc12 | -5.8% | -94.9% | -21.7% | 1.9% | 14.6 | 21.2
CC(C)NC(=O)N(C)C[C@H]1Oc2c(NC(=O)C3CC3)cccc2C(=O)N([C@H](C)CO)C[C@@H]1C | -2.5% | nt | -4.2% | nt | nt | nt
COc1ccccc1CCNC(=O)C(=O)c1cn(CC(=O)N2CCOCC2)c2ccccc12 | -7.1% | -8.3% | 5.2% | -8.0% | 61.0* | 80.1*
CN(C(=O)c1ccncc1)c1nnc(-c2cccnc2)s1 | -0.9% | -0.8% | -2.3% | 1.3% | -3.5 | -3.4
CCCCCC1C(C(=O)OCC)C(=O)NC1(C(=O)OCC)C(=O)OCC (configuration not stated) | -8.6% | nt | nt | nt | nt | nt
O=C1CC(N2CCN(c3ccc(C(=O)c4ccc(F)cc4)cc3)CC2)C(=O)N1 (configuration not stated) | 0.2% | -20.9% | -3.5% | -2.1% | 18.0* | 31.2
CC1=Nc2cc(C(=O)NCc3ccccc3Cl)ccc2Sc2c(C)ccc(C)c21 | -4.5% | nt | nt | nt | nt | nt
Cc1cc2ccccc2n1-c1ccc(C(=O)N2CCC(C(=O)NCc3ccc(F)cc3)CC2)s1 | 1.3% | nt | nt | nt | nt | nt
O=C(Nc1nc2ccc(Cl)cc2s1)C1CCCO1 (configuration not stated) | 2.3% | -15.4% | -3.3% | 2.1% | 42.6* | 106.0*
N/C(=N\OC(=O)CCCc1ccccc1)c1ccccc1 | -2.5% | -17.3% | 1.1% | -17.5% | 31.4* | 26.5
Cn1c2ccccc2c2cc([N+](=O)[O-])ccc21 | -2.1% | 2.4% | -0.9% | 3.2% | -2.3 | 26.3
CCOc1ccc(N=C/C=C/c2ccccc2)c(O)c1 | -12.3% | -65.6% | -6.2% | -12.5% | 21.6* | 63.9*
O=C(NCc1cc(F)ccc1F)C1CCC(=O)N(C2CCCCCC2)C1 (configuration not stated) | -1.1% | -4.6% | -1.5% | -10.1% | 34.8* | 86.0*
CCOc1ccc(/C=C2\SC(=S)N(CC(=O)NCCCN3CCOCC3)C2=O)cc1 | -6.9% | 9.0% | -1.0% | -4.4% | 21.5* | 46.8*
COc1ccc(-c2cc(C(=O)NCC(C)C)no2)cc1 | 2.7% | -9.9% | 4.7% | 3.1% | 37.9* | 70.8*
COc1ccc(CCNC(=O)C2CCN(S(=O)(=O)c3cccc4cccnc34)CC2)cc1OC | 10.6% | -14.3% | -6.1% | 1.2% | -1.4 | -4.0
COc1cccc(CN2CC(C(=O)N(C)C3CCOCC3)CCC2=O)c1 (configuration not stated) | 3.7% | 5.8% | 3.1% | 4.2% | 14.4* | 16.7
O=C1C(=O)N(C2CCN(C(=O)c3ccccc3Cl)CC2)CCN1Cc1ccc(F)cc1 | 0.9% | nt | nt | nt | nt | nt
CCCCOc1ccc(-c2[nH]ncc2C=O)cc1 | 5.8% | nt | -4.8% | 0.9% | 37.2* | 116.7*
c1coc(CNc2nc(-c3cccs3)cs2)c1 | -7.3% | nt | -4.8% | -0.6% | 33.2* | 89.7*
C/C(=N\Nc1nncc2ccccc12)c1ccc(C(C)(C)C)cc1 | 1.3% | -0.4% | 7.8% | -3.1% | 41.9* | 97.5*
O=C(CN1CCCCC1)Nc1nc(-c2ccccc2)cs1 | -1.2% | -4.4% | 5.9% | 0.6% | 34.6* | 35.0*
COc1cc2c(cc1NC(=S)Nc1cccc(C(F)(F)F)c1)oc1ccccc12 | -1.5% | -1.9% | 6.7% | 1.3% | 2.2 | 25.9
Cc1ccc(C)c(NC(=O)c2ccc3c(c2)CCCN3S(C)(=O)=O)c1 | 5.3% | nt | nt | nt | nt | nt
CCOc1ccc(NS(=O)(=O)c2cc(C(=O)N3CCCC3)ccc2Cl)cc1 | 1.4% | nt | -2.2% | nt | nt | nt
Cc1cc(C(=O)OCC(=O)Nc2nc(-c3ccccc3)cs2)c(C)o1 | -7.3% | -4.7% | 4.8% | 6.8% | -1.4 | -13.0
O=C(CSc1nc(-c2ccccc2)cs1)NC(=O)NCc1ccco1 | -6.0% | 11.1% | -16.5% | -2.0% | 24.7* | 19.0

Screens deposited in PubChem BioAssay by National Center for Advancing Translational Sciences (NCATS).
